Measured values published in PubChem BioAssay AID1347385 (Zoeller Lab, School of Medicine, Boston University, 2020).
The whole screen tested about 20,000 compounds, of which about 85 (0.4%) were called active.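 The calls were made as follows: active = cell survival signal 2 SD away from solvent-only control wells, confirmed on one or two retests; inactive = the rest.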 What follows is part of a selection rich in actives, with near analogues and random picks from the rest.

experiment: compounds reducing fatty acid uptake into lipids – ZR-82 cells, Enamine library, screen 3, primary screen (AID 1347385); settings: ZR-82 CHO cells, pyrene fatty acid UV survival, CellTiter Blue, peroxisome-deficient CHO-K1 mutant line, plus DGAT-1, DGAT-2 and ACAT inhibitors; at 10 µM unless noted;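 also: 3 h compound exposure then viability read about one day after UV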

Compound	outcome
Cc1cc(C(=O)C(C)n2cnc3c2c(=O)n(C)c(=O)n3C)c(C)n1Cc1ccco1 (centres undefined)	inactive
CC(C)(C)NC(=O)NC(=O)COC(=O)C1(C)CC1(Cl)Cl (centres undefined)	inactive
NC1=NC(c2c(Cl)cccc2Cl)n2c(nc3ccccc32)N1 (centres undefined)	inactive
O=C(C1CCCCC1)N1N=C2/C(=C/c3ccco3)CCCC2C1c1ccco1 (centres undefined)	inactive
c1ccc(CCc2nc(-c3ccncc3)no2)cc1	inactive
O=C(COc1ncnc2sc3c(c12)CCC3)c1ccc(Cl)s1	inactive
Cc1cc(-c2csc(N)n2)c(C)c(C)c1C	inactive
COC(CNc1ncnc2sc3c(c12)CCC3)OC	inactive
FC(F)Oc1ccc(Cl)c(C2Nc3ccccc3-c3nc4ccccc4n32)c1 (centres undefined)	inactive
S=C(NCCc1ccccc1)N/N=C1\CC2CC=CC12 (centres undefined)	inactive [setting not given]
CC(C)N(CCNS(=O)(=O)c1ccccc1)C(C)C	inactive
O=S1(=O)CCC(N(Cc2ccco2)S(=O)(=O)c2ccc(S(=O)(=O)N3CCCC3)cc2)C1 (centres undefined)	inactive
Cc1ccc(C)c(C2C3=C(CC(C)(C)CC3=O)Nc3nc(-c4cccnc4)nn32)c1 (centres undefined)	inactive
COc1cc(S(=O)(=O)n2c([N+](=O)[O-])cnc2C)ccc1Br	inactive
O=C(COC(=O)Cn1cc(C(F)(F)F)ccc1=O)NC(=O)NC1CCCC1	inactive
Brc1ccccc1C1N=C(c2ccccc2)NO1 (centres undefined)	inactive
O=S1(=O)CCC(NS(=O)(=O)c2ccc(Cl)c(Cl)c2)C1 (centres undefined)	inactive
Nc1c(Cl)cc(NC(=S)Nc2ccc(SC(F)F)cc2)cc1Cl	inactive
O=[N+]([O-])c1ccc2[nH]c(O)c(N=Nc3ccc(C(F)(F)F)cc3[N+](=O)[O-])c2c1	inactive
Fc1ccc(Cn2c3[n+](c4ccc(C(F)(F)F)cc42)CCCCC3)cc1	inactive
C(=N\Nc1nncc2ccccc12)/c1ccc(N2CCOCC2)s1	inactive [setting not given]
CC(C)(C)c1cnnn1-c1ccc([N+](=O)[O-])cc1	inactive

Compound	outcome
Clc1cc(CSc2nnnn2C2CC2)cc2c1OCCO2	inactive
c1ccc2c(c1)OCCOCCOCCOc1ccccc1OCCOCCO2	inactive
NC=C(S(=O)(=O)c1ccc(Cl)cc1)S(=O)(=O)c1ccc(Cl)cc1	inactive
CCSc1nnc(SCC(=O)c2c(N)n(CC(C)C)c(=O)n(C)c2=O)s1	inactive
Cc1cc(C)nc(SCc2cn3c(C)cc(C)nc3n2)n1	inactive
Clc1cc(Cl)c(N/N=C/c2cn(-c3ccccc3)nc2-c2cc3ccccc3o2)c(Cl)c1	inactive [setting not given]
Clc1ccc2nc(N/N=C/c3cccc4nccnc34)nc(-c3ccccc3)c2c1	inactive [setting not given]
O=C(Nc1ccccc1)Nc1ccc(Cl)c(Cl)c1	active
Cc1cc2ncn(Cc3ccc(C(C)C)cc3)c2cc1C	inactive
O=C(NC1CCCCCCC1)c1ccc(=O)[nH]c1	inactive
S=c1n(CN2CCOCC2)nc(Cc2cccs2)n1C1CCCCC1	inactive
CC(C)NC(=S)NN=C1CCCCCCCCCCC1	inactive
S=C(NCC1CCCO1)NNc1ncnc2sc3c(c12)CCCC3 (centres undefined)	inactive
COC(=O)CNC(=O)c1ccc([N+](=O)[O-])o1	inactive
CCOC(=O)C1=C(C)NC2=C(C(=O)CC(C)(C)C2)C1C (centres undefined)	inactive
O=c1oc2cc(O)c(Cl)cc2c2c1CCCC2	inactive
FC(F)Sc1nc(-c2ccc(Br)cc2)nc2ccccc12	inactive
CN(C)/N=C/C=C1\CCC/C(=C\c2cc(Br)cs2)C1=O	inactive [setting not given]
Nc1nnc(SCC(=O)O)s1	inactive
COc1ccccc1OCCOCCOc1ccccc1OC	inactive
CCCc1ccc(C2=C(C)SC3=NS(=O)(=O)CCN32)cc1	inactive
NC1=NC(=O)/C(=C\c2ccc3c(c2)OCO3)S1	inactive

Compound	outcome
c1ccc(OCc2nc(-c3ccccn3)n[nH]2)cc1	inactive
O=C(NC(O)C(Cl)(Cl)Cl)C12CC3CC(CC(C3)C1)C2 (centres undefined)	inactive
O=C1OC(c2ccccc2)=N/C1=C\c1ccc(C(F)(F)F)cc1	inactive
CCN(CC)c1ccc([P+](CC)(c2ccc(N(CC)CC)cc2)c2ccc(N(CC)CC)cc2)cc1	inactive
O=c1c2c3c(sc2[nH]c(=S)n1C1CCCC1)CCC3	inactive
O=[N+]([O-])c1ccc(NC(=S)N=C2c3ccccc3CN2c2ccc(Cl)cc2)cc1	inactive
Clc1ccc2nc(CSc3ccc4ccccc4c3)cn2c1	inactive
CC1=C(C(C)C)Nc2nnnn2C1c1ccc(Br)cc1 (centres undefined)	inactive
CN(C(=O)COC(=O)CN1C(=O)NC2(CCCC2)C1=O)C1CCCCC1	inactive
Fc1ccc(NC(=S)Nc2ccc(SC(F)F)cc2)cc1Cl	active
O=C1NC(c2ccc3ncccc3c2)C(C(=O)c2cccnc2)C(O)(C(F)(F)F)N1 (centres undefined)	inactive
CCCCn1c(N)c(N(Cc2ccco2)C(=O)Cn2cnnn2)c(=O)[nH]c1=O	inactive
Cc1ccc(-c2csc3nc(CSc4nnnn4C)[nH]c(=O)c23)s1	inactive
COc1ccc(OCCN2CCN(C(=N)N)CC2)cc1	inactive
COCCn1c(C)cc(C(=O)COC(=O)Cn2c(C)csc2=O)c1C	inactive
Cc1cc(NC(=O)COC(=O)C2=NNC(=O)CC2)no1	inactive
CC(C)(C)C1CCC(C(=O)OCC(=O)c2ccc(Cl)s2)CC1 (centres undefined)	inactive
O=[N+]([O-])c1c(Sc2nnnn2-c2ccccc2)nc2sccn12	inactive
Cc1ccc(C)n1-n1c(C)nc2sc3c(c2c1=O)CCCC3	inactive
Cc1nc2sc3c(c2c2nnnn12)CCCC3	inactive
C=CCN1C(=O)/C(=C/c2c(NC3CC(C)(C)NC(C)(C)C3)nc3ccc(C)cn3c2=O)SC1=S	inactive
C=CCN(CC=C)CC(=O)Nc1sc2c(c1C(N)=O)CCCC2	inactive

Compound	outcome
Fc1ccc(-n2c(-c3ccc(Cl)cc3Cl)n[nH]c2=S)cc1Cl	inactive
Brc1ccc2nc(-n3nc4ccccc4n3)nc(-c3ccccc3)c2c1	inactive
Cc1nnc(NC(=O)NCC2(C)CC(NC(=O)Nc3nnc(C)s3)CC(C)(C)C2)s1 (centres undefined)	inactive
Cn1/c(=N/N=C/C(Cl)=C/c2ccccc2)sc2ccccc21	inactive [setting not given]
O=[N+]([O-])c1ccc(N=P(c2cccc3ccccc23)(c2cccc3ccccc23)N2CCOCC2)c(Br)c1	inactive
O=[N+]([O-])c1ccc(-n2nnc3ccccc32)c(Cl)c1	inactive
O=C(NC1=NCCS1)C1CC2CCCC(C1)C2=O (centres undefined)	inactive
CCOC(=O)Cc1n[nH]c(=S)n1C1CCCC1	inactive
O=C(OCc1cc([N+](=O)[O-])cc2c1OCOC2)C1CCC1	inactive
NC(=S)c1cccc(Br)c1	inactive
COc1cc(/C=N/OCc2ccc([N+](=O)[O-])cc2)ccc1OC(F)F	inactive [setting not given]
O=c1cc(COc2cc(Cl)c(Cl)cc2Cl)nc2ccc(Br)cn12	inactive
Cc1cc(C)nc(N/N=C/c2ccncc2)n1	inactive [setting not given]
Cc1noc(C)c1COc1ncnc2sc3c(c12)CCCC3	inactive
COc1ccc(-c2noc(CSc3ncccn3)n2)cc1OC	inactive
COCCNC(=O)NC(=O)N(C1CCCCC1)S(C)(=O)=O	inactive
CC1(C)CCCC(C)(C)N1Sc1ccccc1	inactive
Cc1ccc(C2=Nn3cc(-c4ccccc4)nc3SC2)cc1	inactive
Cn1c(C(F)(F)F)nn(CN2CCN(c3cccc(C(F)(F)F)c3)CC2)c1=S	inactive
C(=N\n1c(-c2ccco2)csc1=NC1CCCCC1)/c1ccccn1	inactive [setting not given]
CC1CCN(C2=NS(=O)(=O)c3ccccc32)CC1	inactive
O=C1CCC(C(=O)OCC(=O)c2ccc(Br)s2)=NN1	inactive

Compound	outcome
O=C(CSc1nc2ccccc2nc1SCC(=O)c1cc2ccccc2o1)c1cc2ccccc2o1	inactive
O=[N+]([O-])c1cc(S(=O)(=O)Nc2ccc(Cl)c(S(=O)(=O)N3CCOCC3)c2)ccc1Cl	inactive
COc1ccc(C2=CC(c3ccc(OC)cc3)n3nnnc3N2)cc1 (centres undefined)	inactive
Nc1c(C(=O)CSc2cc(F)ccc2F)c(=O)[nH]c(=O)n1C1CC1	inactive
CC(C)CNC(=O)NC(=O)C1CCCCC1	inactive
O=[N+]([O-])c1cc(CN2CCOCC2)c2c(c1)OCOC2	inactive
O=S(=O)(Nc1cc(S(=O)(=O)N2CCOCC2)ccc1N1CCCC1)c1cccs1	inactive
FC(F)(F)c1ccc(Oc2ccc(Cl)c3cccnc23)nc1	inactive
NC(=O)NCCCC(=O)O	inactive
Ic1ccc2c(c1)Cc1ccccc1-2	inactive
O=S1(=O)N=C(N2CCC(c3nc4ccccc4o3)CC2)c2ccccc21	inactive
COc1ccc(OC)c(C2CC(c3ccco3)=NN2S(C)(=O)=O)c1 (centres undefined)	inactive
Cc1sc2nc(-c3cccs3)nc(Sc3nnc(C4CC4)o3)c2c1C	inactive
CC(Sc1nnc(-c2ccc(C(C)(C)C)cc2)o1)c1nnc(-c2ccc([N+](=O)[O-])cc2)o1 (centres undefined)	inactive
CCOC(=O)c1c(C)[nH]c(C(=O)OCC(=O)C(C)(C)C)c1C	inactive
Clc1ccc2c(NN=C3c4ccccc4-c4ccccc43)ccnc2c1	active
O=P1(Nc2cc(C(F)(F)F)ccc2Cl)C=C(c2ccccc2)OC(c2ccccc2)=C1	inactive
Cn1cc(-c2nn(-c3ccccc3)cc2/C=N/NC(N)=S)c2ccccc21	inactive [setting not given]
O=C(COC(=O)CCNC(=O)NC12CC3CC(CC(C3)C1)C2)NCC(F)(F)F	inactive
CC(C)CC(NC(=O)NC1CCCCC1)C(=O)O (centres undefined)	inactive
O=C(CN1C(=O)NC2(CCCC2)C1=O)NC1CCSc2ccc(F)cc21 (centres undefined)	inactive
